According to PubChem BioAssay (NCI):
This is part of a sample that, as a whole, favours compounds with a hit. Of some 83,000 tested, about 20% had one in any assay.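 Activity criterion: percent growth below 10, measured after cells in 96-well plates were exposed to a single compound concentration for 48 hours.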 Unmarked numbers belong to inactive results. Calls of active or inactive are those of the source.

Experiments:
Test in all cases: NCI-60 one-dose screen, 48 h (100 = growth as untreated, 0 = no growth, -100 = all killed)
Details in all cases: 10 µM unless noted
NCI-H23 lung = test system: NCI-H23 lung
NCI-H226 lung = test system: NCI-H226 lung
NCI-H322M lung = test system: NCI-H322M lung
HOP-62 NSCLC = test system: HOP-62 NSCLC
NCI-H460 lung = test system: NCI-H460 lung
HOP-92 NSCLC = test system: HOP-92 NSCLC
NCI-H522 lung = test system: NCI-H522 lung
A549/ATCC NSCLC = test system: A549/ATCC NSCLC
786-0 renal = test system: 786-0 renal
COLO 205 colon = test system: COLO 205 colon
DU-145 prostate = test system: DU-145 prostate
K-562 leukemia = test system: K-562 leukemia
MALME-3M melanoma = test system: MALME-3M melanoma
MDA-MB-231 breast = test system: MDA-MB-231 breast
RXF 393 renal = test system: RXF 393 renal
SF-268 CNS = test system: SF-268 CNS
SF-295 CNS = test system: SF-295 CNS
SF-539 CNS = test system: SF-539 CNS
UACC-257 melanoma = test system: UACC-257 melanoma
M14 melanoma = test system: M14 melanoma

CC1=C[C@H]2c3c(c(O)c(O)c4oc5c(C)cccc5c(=O)c34)[C@H](c3cc(O)c(O)c4oc5c(C)cccc5c(=O)c34)[C@H]2C(C)(C)C1
growth (NCI-H23 lung): -15.2% (active) | growth (NCI-H226 lung): 0.242% (active) | growth (NCI-H322M lung): 21.5% | growth (HOP-62 NSCLC): 9.87% (active) | growth (NCI-H460 lung): -44.3% (active) | growth (HOP-92 NSCLC): 20.9% | growth (NCI-H522 lung): 3.27% (active) | growth (A549/ATCC NSCLC): 11.9% | growth (786-0 renal): -3.44% (active) | growth (COLO 205 colon): 16.3% | growth (DU-145 prostate): 23.9% | growth (K-562 leukemia): 2.97% (active) | growth (MALME-3M melanoma): 18.9% | growth (MDA-MB-231 breast): 23.7% | growth (RXF 393 renal): 21.5% | growth (SF-268 CNS): -1.07% (active) | growth (SF-295 CNS): -32.4% (active) | growth (SF-539 CNS): -18.5% (active) | growth (UACC-257 melanoma): 23.4% | growth (M14 melanoma): 13.7%

FC(F)(F)c1[nH]ncc1-c1nc2ccc3n[nH]c(C#Cc4cccnc4)c3c2c2c1CCCC2
growth (NCI-H23 lung): 34.1% | growth (NCI-H226 lung): 47.5% | growth (NCI-H322M lung): 32.8% | growth (HOP-62 NSCLC): 36% | growth (NCI-H460 lung): 19.1% | growth (HOP-92 NSCLC): 71.6% | growth (NCI-H522 lung): 28.7% | growth (A549/ATCC NSCLC): 27% | growth (786-0 renal): 30.7% | growth (COLO 205 colon): 33.4% | growth (DU-145 prostate): 45.1% | growth (K-562 leukemia): 44.6% | growth (MALME-3M melanoma): 22.8% | growth (MDA-MB-231 breast): 51.7% | growth (RXF 393 renal): 21.4% | growth (SF-268 CNS): 49.6% | growth (SF-295 CNS): 42.7% | growth (SF-539 CNS): 19.6% | growth (UACC-257 melanoma): 57.7% | growth (M14 melanoma): 27.2%

C=C(C)[C@@H]1CC[C@]2(C(=O)OC)CC[C@]3(C)[C@H](CC[C@@H]4[C@@]5(C)C/C(=C/c6cccc(I)c6)C(=O)C(C)(C)[C@@H]5CC[C@]43C)[C@@H]12
growth (NCI-H23 lung): 91.4% | growth (NCI-H226 lung): 94.2% | growth (NCI-H322M lung): 97.3% | growth (HOP-62 NSCLC): 88% | growth (NCI-H460 lung): 101% | growth (HOP-92 NSCLC): 100% | growth (NCI-H522 lung): 89% | growth (A549/ATCC NSCLC): 101% | growth (786-0 renal): 95.3% | growth (COLO 205 colon): 125% | growth (DU-145 prostate): 113% | growth (K-562 leukemia): 96.9% | growth (MALME-3M melanoma): 91.6% | growth (MDA-MB-231 breast): 98.4% | growth (RXF 393 renal): 88.1% | growth (SF-268 CNS): 95.1% | growth (SF-295 CNS): 97.6% | growth (SF-539 CNS): 91.7% | growth (UACC-257 melanoma): 107% | growth (M14 melanoma): 103%

O=C(COc1cccc(/C=C2\CSc3ccccc3C2=O)c1)Nc1nccs1
growth (NCI-H23 lung): 19.7% | growth (NCI-H226 lung): 104% | growth (NCI-H322M lung): 98.7% | growth (HOP-62 NSCLC): 88.1% | growth (NCI-H460 lung): 91.5% | growth (HOP-92 NSCLC): -52% (active) | growth (NCI-H522 lung): -60.3% (active) | growth (A549/ATCC NSCLC): 95.1% | growth (786-0 renal): 101% | growth (COLO 205 colon): 113% | growth (DU-145 prostate): 106% | growth (K-562 leukemia): -58.1% (active) | growth (MALME-3M melanoma): 16.9% | growth (MDA-MB-231 breast): 80.6% | growth (RXF 393 renal): 71% | growth (SF-268 CNS): 43.5% | growth (SF-295 CNS): 115% | growth (SF-539 CNS): 75.3% | growth (UACC-257 melanoma): 86% | growth (M14 melanoma): 39.1%

CSc1nc(Nc2cccc(NC(=O)/C(C#N)=C/c3c(Cl)cccc3Cl)c2)c(C#N)c(-c2cccc([N+](=O)[O-])c2)n1
growth (NCI-H23 lung): 57.9% | growth (NCI-H226 lung): 64.9% | growth (NCI-H322M lung): 85.5% | growth (HOP-62 NSCLC): 89.7% | growth (NCI-H460 lung): 71.7% | growth (HOP-92 NSCLC): 59.8% | growth (NCI-H522 lung): 38.8% | growth (A549/ATCC NSCLC): 92% | growth (786-0 renal): 54% | growth (COLO 205 colon): 76% | growth (DU-145 prostate): 58% | growth (K-562 leukemia): 20.4% | growth (MALME-3M melanoma): 96.5% | growth (MDA-MB-231 breast): 52.5% | growth (RXF 393 renal): 68.3% | growth (SF-268 CNS): 59.6% | growth (SF-295 CNS): 92% | growth (SF-539 CNS): 65.2% | growth (UACC-257 melanoma): 73.5% | growth (M14 melanoma): 22.6%

C=CC(=O)Nc1cccc(-c2nc(SC)nc(NCCN3CCOCC3)c2C#N)c1
growth (NCI-H23 lung): 92.5% | growth (NCI-H226 lung): 97.1% | growth (NCI-H322M lung): 94.2% | growth (HOP-62 NSCLC): 99.9% | growth (NCI-H460 lung): 101% | growth (HOP-92 NSCLC): 76.1% | growth (NCI-H522 lung): 76% | growth (A549/ATCC NSCLC): 101% | growth (786-0 renal): 87.5% | growth (COLO 205 colon): 114% | growth (DU-145 prostate): 94.7% | growth (K-562 leukemia): 87.7% | growth (MALME-3M melanoma): 89.6% | growth (MDA-MB-231 breast): 87.9% | growth (RXF 393 renal): 89.7% | growth (SF-268 CNS): 83.8% | growth (SF-295 CNS): 106% | growth (SF-539 CNS): 93.3% | growth (UACC-257 melanoma): 94.1% | growth (M14 melanoma): 89.9%

O=C1NC(=O)C(c2ccc(Cl)cc2Cl)N1 (stereo not given)
growth (NCI-H23 lung): 100% | growth (NCI-H226 lung): 103% | growth (NCI-H322M lung): 100% | growth (HOP-62 NSCLC): 111% | growth (NCI-H460 lung): 95.2% | growth (HOP-92 NSCLC): 107% | growth (NCI-H522 lung): 93.8% | growth (A549/ATCC NSCLC): 101% | growth (786-0 renal): 110% | growth (COLO 205 colon): 125% | growth (DU-145 prostate): 112% | growth (K-562 leukemia): 102% | growth (MALME-3M melanoma): 106% | growth (MDA-MB-231 breast): 101% | growth (RXF 393 renal): 117% | growth (SF-268 CNS): 106% | growth (SF-295 CNS): 110% | growth (SF-539 CNS): 115% | growth (UACC-257 melanoma): 112% | growth (M14 melanoma): 106%

Cn1cccc1-c1nc2c3c(ccc2[nH]1)C(=O)c1ccccc1C3=O
growth (NCI-H23 lung): 85.3% | growth (NCI-H226 lung): 86.2% | growth (NCI-H322M lung): 81.8% | growth (HOP-62 NSCLC): 102% | growth (NCI-H460 lung): 87.2% | growth (HOP-92 NSCLC): 89% | growth (NCI-H522 lung): 73.6% | growth (A549/ATCC NSCLC): 87.9% | growth (786-0 renal): 103% | growth (COLO 205 colon): 120% | growth (DU-145 prostate): 101% | growth (K-562 leukemia): 73.8% | growth (MALME-3M melanoma): 90.5% | growth (MDA-MB-231 breast): 88.6% | growth (RXF 393 renal): 93% | growth (SF-268 CNS): 97.8% | growth (SF-295 CNS): 97.9% | growth (SF-539 CNS): 90.7% | growth (UACC-257 melanoma): 94.3% | growth (M14 melanoma): 99.7%
